# Values joined by “and” are separate entries in the source; they are usually repeats but may differ in a detail not shown here. Identical values can stand only once. Records with an inconclusive call do not appear. Where a call stands in place of a potency, no number is given. Active and inactive are the calls of the source. The call rests on the fitted dose curve; in most records, active means well fitted inhibition curve with a large enough effect; inconclusive means small, poorly fitted or top-dose-only effect; inactive means flat fitted curve, though single readings scatter.
# Assays:
# Test in all cases: qHTS profiling for inhibitors of Plasmodium falciparum proliferation (AID 504749); further: nearly all actives have a fitted effect of over 60% in size
# Settings in all cases: P. falciparum in erythrocytes, SYBR Green DNA, 72 h; series mostly up to 28.7 µM
# [1] = system: AA1029
# Outline: (§1)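 P. falciparum-infected erythrocytes (0.3% parasitemia, 2.5% hematocrit final) were exposed to compounds for 72 h at 37 C in 5% CO2, then lysed with SYBR Green buffer overnight at room temperature; parasite DNA fluorescence was normalized to artemisinin and DMSO controls.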
# [2] = system: AS120
# Outline: as §1
# [3] = system: ATS189
# Outline: as §1
# [4] = system: ATS95
# Outline: as §1
# [5] = system: C2A
# Outline: as §1
# [6] = system: CP185
# Outline: as §1
# [7] = system: CP191
# Outline: as §1
# [8] = system: CP192
# Outline: as §1
# [9] = system: CP194
# Outline: as §1
# [10] = system: CP201
# Outline: as §1
# [11] = system: CP203
# Outline: as §1
# [12] = system: CP211
# Outline: as §1
# [13] = system: CP215
# Outline: as §1
# [14] = system: CP217
# Outline: as §1
# [15] = system: CP237
# Outline: as §1
# [16] = system: CP238
# Outline: as §1
# [17] = system: CP247
# Outline: as §1
# [18] = system: CP250
# Outline: as §1
# [19] = system: CP252
# Outline: as §1
# [20] = system: CP256
# Outline: as §1
# Potency means the concentration at half of the fitted maximal effect.
Structure (SMILES),Potency [1],Potency [2],Potency [3],Potency [4],Potency [5],Potency [6],Potency [7],Potency [8],Potency [9],Potency [10],Potency [11],Potency [12],Potency [13],Potency [14],Potency [15],Potency [16],Potency [17],Potency [18],Potency [19],Potency [20]
Cc1ccc(N=CN(C)C=Nc2ccc(C)cc2C)c(C)c1,inactive,inactive,inactive,inactive,inactive,inactive,inactive,inactive,inactive,inactive,inactive,inactive,inactive,inactive,inactive,inactive,inactive,inactive,inactive,inactive
Cc1ncc2n1-c1ccc(Cl)cc1C(c1ccccc1F)=NC2,inactive,inactive,inactive,inactive,inactive,inactive,inactive,inactive,inactive,inactive,inactive,inactive,inactive,inactive,inactive,inactive,inactive,inactive,inactive,inactive
CCC1(c2ccccc2)CCC(=O)NC1=O (stereo not given),inactive,inactive,inactive,inactive,inactive,inactive,inactive,inactive,inactive,inactive,inactive,inactive,inactive,inactive,inactive,inactive,inactive,inactive,inactive,inactive
CC(C)[N+](C)(CCC(C(N)=O)(c1ccccc1)c1ccccc1)C(C)C,inactive,inactive,inactive,inactive,inactive,inactive,inactive,inactive,inactive,inactive,inactive,inactive,inactive,inactive,inactive,inactive,inactive,inactive,inactive,inactive
C[C@H]1C(=O)O[C@@H]2CCN3CC=C(COC(=O)[C@](C)(O)[C@]1(C)O)[C@H]23,inactive,inactive,inactive,inactive,inactive,inactive,inactive,inactive,inactive,inactive,inactive,inactive,inactive,inactive,inactive,inactive,inactive,inactive,inactive,inactive
COc1ccc(C(=O)N2CCCC2=O)cc1,inactive,inactive,inactive,inactive,inactive,inactive,inactive,inactive,inactive,inactive,inactive,inactive,inactive,inactive,inactive,inactive,inactive,inactive,inactive,inactive
CNC(=O)NC(O)C(Cl)(Cl)Cl (stereo not given),inactive,inactive,inactive,inactive,inactive,inactive,inactive,inactive,inactive,inactive,inactive,inactive,inactive,inactive,inactive,inactive,inactive,inactive,inactive,inactive
COC(=O)C1=CCCN(C)C1,inactive,inactive,inactive,inactive,inactive,inactive,inactive,inactive,inactive,inactive,inactive,inactive,inactive,inactive,inactive,inactive,inactive,inactive,inactive,inactive
CC(C)NCC(O)c1ccc(N)c(C#N)c1 (stereo not given),inactive,inactive,inactive,inactive,inactive,inactive,inactive,inactive,inactive,inactive,inactive,inactive,inactive,inactive,inactive,inactive,inactive,inactive,inactive,inactive
CCC(=O)O[C@H]1CC[C@H]2[C@@H]3CCC4=CC(=O)CC[C@]4(C)[C@H]3CC[C@]12C,inactive,inactive,inactive,inactive,inactive,inactive,inactive,inactive,inactive,inactive,inactive,inactive,inactive,inactive,inactive,inactive,inactive,inactive,inactive,inactive
CN(C)C(=S)SSC(=S)N(C)C,2.24 µM (active),3.55 µM (active),4.47 µM (active),3.16 µM (active),3.16 µM (active),2 µM (active),3.16 µM (active),3.79 µM (active),3.38 µM (active),4.26 µM (active),4.78 µM (active),2.69 µM (active),5.36 µM (active),3.98 µM (active),1.58 µM (active),3.55 µM (active),2.82 µM (active),3.16 µM (active),3.98 µM (active),3.55 µM (active)
COP(=S)(OC)Oc1ccc(Sc2ccc(OP(=S)(OC)OC)cc2)cc1,inactive,inactive,inactive,inactive,inactive,inactive,inactive,inactive,inactive,inactive,inactive,inactive,inactive,inactive,inactive,inactive,inactive,inactive,inactive,inactive
ClC1=C(Cl)C2(Cl)C(CBr)CC1(Cl)C2(Cl)Cl (stereo not given),inactive,inactive,inactive,inactive,inactive,inactive,inactive,inactive,inactive,inactive,inactive,inactive,inactive,inactive,inactive,inactive,inactive,inactive,inactive,inactive
C[N+]1(CCC(C(N)=O)(c2ccccc2)c2ccccc2)CCCCC1,inactive,inactive,inactive,inactive,inactive,inactive,inactive,inactive,inactive,inactive,inactive,inactive,inactive,inactive,inactive,inactive,inactive,inactive,inactive,inactive
CCN(CC)C(C)C(=O)c1ccccc1 (stereo not given),inactive,inactive,inactive,inactive,inactive,inactive,inactive,inactive,inactive,inactive,inactive,inactive,inactive,inactive,inactive,inactive,inactive,inactive,inactive,inactive
CCN(Cc1ccc(Cl)nc1)/C(=C/[N+](=O)[O-])NC,inactive,inactive,inactive,inactive,inactive,inactive,inactive,inactive,inactive,inactive,inactive,inactive,inactive,inactive,inactive,inactive,inactive,inactive,inactive,inactive
OC(c1ccccc1)(c1ccccc1)C1CCNCC1,inactive,inactive,inactive,inactive,inactive,inactive,inactive,inactive,inactive,inactive,inactive,inactive,inactive,inactive,inactive,inactive,inactive,inactive,inactive,inactive
NC(=O)CN1CCCC1=O,inactive,inactive,inactive,inactive,inactive,inactive,inactive,inactive,inactive,inactive,inactive,inactive,inactive,inactive,inactive,inactive,inactive,inactive,inactive,inactive
COP(=O)(OC)OC=C(Cl)Cl,inactive,inactive,inactive,inactive,inactive,inactive,inactive,inactive,inactive,inactive,inactive,inactive,inactive,inactive,inactive,inactive,inactive,inactive,inactive,inactive
CCCCCCCCC(=O)NCc1ccc(O)c(OC)c1,inactive,inactive,inactive,inactive,inactive,inactive,inactive,inactive,inactive,inactive,inactive,inactive,inactive,inactive,inactive,inactive,inactive,inactive,inactive,inactive
Oc1c(Br)cc(Br)cc1Br,inactive,inactive,inactive,inactive,inactive,inactive,inactive,inactive,inactive,inactive,inactive,inactive,inactive,inactive,inactive,inactive,inactive,inactive,inactive,inactive
O=c1n(Cl)c(=O)n(Cl)c(=O)n1Cl,inactive,inactive,inactive,inactive,inactive,inactive,inactive,inactive,inactive,inactive,inactive,inactive,inactive,inactive,inactive,inactive,inactive,inactive,inactive,inactive
CC(C)C(Br)C(=O)NC(N)=O (stereo not given),inactive,inactive,inactive,inactive,inactive,inactive,inactive,inactive,inactive,inactive,inactive,inactive,inactive,inactive,inactive,inactive,inactive,inactive,inactive,inactive
CC[n+]1c(-c2ccccc2)c2cc(N)ccc2c2ccc(N)cc21,112 nM (active) and 355 nM (active),100 nM (active) and 282 nM (active),141 nM (active) and 708 nM (active),126 nM (active) and 355 nM (active),251 nM (active) and 355 nM (active),158 nM (active) and 316 nM (active),282 nM (active) and 447 nM (active),190 nM (active) and 426 nM (active),269 nM (active) and 1.2 µM (active),379 nM (active) and 1.35 µM (active),213 nM (active) and 675 nM (active),213 nM (active) and 601 nM (active),239 nM (active) and 953 nM (active),355 nM (active) and 631 nM (active),158 nM (active) and 398 nM (active),112 nM (active) and 355 nM (active),282 nM (active) and 631 nM (active),178 nM (active) and 355 nM (active),100 nM (active) and 282 nM (active),31.6 nM (active) and 63.1 nM (active)
